# Source: PubChem BioAssay
# Results filed as inconclusive are left out. The source made the active and inactive calls.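 Rule for the calls, unless noted: active = percent response above 42, roughly 3 SD of non-fluorescent test compounds; inactive = the rest.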 Peptide text beside a SMILES is read from it.
# How the values were obtained:
# [1] = yeast TOR pathway RPL19A-GFP modulators, primary screen, cell-based, S. cerevisiae, multiplex flow cytometry (AID 1862; in the data active = percent of DMSO control GFP below about 86%;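 note: lower values mimic rapamycin by blocking the RPL19A rise seen in DMSO cells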); conditions: S. cerevisiae RPL19A-GFP strain, flow cytometry fluorescence, 3 h; at 10 µM; stronger effect = lower value
# [2] = modulators of MEP2-GFP levels in yeast, primary screen, S. cerevisiae, multiplex flow cytometry (AID 1867;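 active = GFP response, as percent of the DMSO control, above the screen-wide mean plus 3 SD, about 139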;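 note: median GFP channel fluorescence of barcode-gated MEP2-GFP cells measured by flow cytometry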); conditions: S. cerevisiae MEP2-GFP strain, 3 h, at 10 µM, stronger effect = higher value, 100% means same as DMSO wells
# [3] = modulators of CIT2-GFP expression in yeast, primary screen, S. cerevisiae, GFP fusion, multiplex flow cytometry (AID 1870;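 active = percent response above a set limit, the screen-wide mean plus 3 SD, cut at about 130% in these data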;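 note: barcoded CIT2-GFP strain pooled with four other GFP strains with rapamycin as positive control; median GFP fluorescence per well over plate mean of DMSO wells so 100% = DMSO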); conditions: 3 h, at 10 µM, stronger effect = higher value
# [4] = modulators of LAP4-GFP expression in yeast, primary screen, S. cerevisiae, multiplex flow cytometry (AID 1873;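 active = GFP signal, as percent of the solvent control, above the screen mean plus 3 SD, about 149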); conditions: 3 h, at 10 µM, stronger effect = higher value
# [5] = modulators of AGP1-GFP expression in yeast TOR pathway, primary screen, cell-based, multiplex flow cytometry, S. cerevisiae (AID 1887;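 active = GFP signal above the screen-wide mean plus 3 SD, that is over about 124.5% of the solvent control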;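 note: AGP1-GFP fusion strain of S. cerevisiae within a five-strain barcoded multiplex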); conditions: 3 h, at 10 µM, stronger effect = higher value
# [6] = inhibitors of CD8+ T cell-vesicle binding, pilot screen, LFA-1/ICAM-1 modulator project, MLPCN validation set, flow cytometry (AID 2523;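 active = response below a set limit, under 55% cells CD8-positive and vesicle-bound, and CD8 cells' 90th-percentile brightness under 279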;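 for vesicle binding response: mean PE anti-B7-1 fluorescence of CD8+ cells relative to row control; 100% = QL9-loaded vesicles with DMSO vehicle in the same plate row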); conditions: 2C mouse CD8+ T cells, at 7 µM, stronger effect = lower value; double positive events: measured here: CD8+/vesicle+ event percentage
# [7] = target: Integrin beta-1 (Homo sapiens) + Integrin alpha-4 (Homo sapiens) (UniProt P13612+P05556); assay: inhibition of HUTS-21 binding to VLA-4, pilot screen, VLA-4 allosteric modulator project, U937 cells, HUTS-21 mAb, flow cytometry, validation set (AID 2674;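 active = inhibition above 50%, about 3 SD of the validation set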;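 note: antibody binding induced by the VLA-4 ligand LDV present at three times its Kd; 0% = LDV ligand with antibody and no compound and 100% = antibody without LDV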); conditions: HUTS-21 LIBS mAb binding, at 6.7 µM, stronger effect = higher value, binding induced by LDV ligand
# Chain of Integrin beta-1 (Homo sapiens) + Integrin alpha-4 (Homo sapiens) (P05556 whole entry, looked up): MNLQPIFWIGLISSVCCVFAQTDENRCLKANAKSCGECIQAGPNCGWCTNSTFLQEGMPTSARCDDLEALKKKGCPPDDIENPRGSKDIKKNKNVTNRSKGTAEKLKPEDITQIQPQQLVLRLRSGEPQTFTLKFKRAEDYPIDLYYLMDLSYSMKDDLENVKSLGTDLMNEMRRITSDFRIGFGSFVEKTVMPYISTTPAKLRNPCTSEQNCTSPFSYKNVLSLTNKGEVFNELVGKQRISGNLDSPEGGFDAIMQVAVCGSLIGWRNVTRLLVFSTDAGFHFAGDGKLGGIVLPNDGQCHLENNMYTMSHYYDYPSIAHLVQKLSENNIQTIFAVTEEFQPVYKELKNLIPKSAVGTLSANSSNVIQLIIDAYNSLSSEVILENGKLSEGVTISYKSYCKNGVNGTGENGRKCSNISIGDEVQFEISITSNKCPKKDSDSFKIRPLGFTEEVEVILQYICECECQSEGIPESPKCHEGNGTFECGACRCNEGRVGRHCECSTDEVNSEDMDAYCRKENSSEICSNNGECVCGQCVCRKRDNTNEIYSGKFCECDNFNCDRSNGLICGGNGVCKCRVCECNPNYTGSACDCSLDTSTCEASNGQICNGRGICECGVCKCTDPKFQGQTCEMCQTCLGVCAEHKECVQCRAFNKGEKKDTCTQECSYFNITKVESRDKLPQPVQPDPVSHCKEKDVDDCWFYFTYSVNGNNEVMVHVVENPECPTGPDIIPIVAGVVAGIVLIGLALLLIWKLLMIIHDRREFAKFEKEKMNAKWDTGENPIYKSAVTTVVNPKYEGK
# Chain of Integrin beta-1 (Homo sapiens) + Integrin alpha-4 (Homo sapiens) (P13612 whole entry, looked up): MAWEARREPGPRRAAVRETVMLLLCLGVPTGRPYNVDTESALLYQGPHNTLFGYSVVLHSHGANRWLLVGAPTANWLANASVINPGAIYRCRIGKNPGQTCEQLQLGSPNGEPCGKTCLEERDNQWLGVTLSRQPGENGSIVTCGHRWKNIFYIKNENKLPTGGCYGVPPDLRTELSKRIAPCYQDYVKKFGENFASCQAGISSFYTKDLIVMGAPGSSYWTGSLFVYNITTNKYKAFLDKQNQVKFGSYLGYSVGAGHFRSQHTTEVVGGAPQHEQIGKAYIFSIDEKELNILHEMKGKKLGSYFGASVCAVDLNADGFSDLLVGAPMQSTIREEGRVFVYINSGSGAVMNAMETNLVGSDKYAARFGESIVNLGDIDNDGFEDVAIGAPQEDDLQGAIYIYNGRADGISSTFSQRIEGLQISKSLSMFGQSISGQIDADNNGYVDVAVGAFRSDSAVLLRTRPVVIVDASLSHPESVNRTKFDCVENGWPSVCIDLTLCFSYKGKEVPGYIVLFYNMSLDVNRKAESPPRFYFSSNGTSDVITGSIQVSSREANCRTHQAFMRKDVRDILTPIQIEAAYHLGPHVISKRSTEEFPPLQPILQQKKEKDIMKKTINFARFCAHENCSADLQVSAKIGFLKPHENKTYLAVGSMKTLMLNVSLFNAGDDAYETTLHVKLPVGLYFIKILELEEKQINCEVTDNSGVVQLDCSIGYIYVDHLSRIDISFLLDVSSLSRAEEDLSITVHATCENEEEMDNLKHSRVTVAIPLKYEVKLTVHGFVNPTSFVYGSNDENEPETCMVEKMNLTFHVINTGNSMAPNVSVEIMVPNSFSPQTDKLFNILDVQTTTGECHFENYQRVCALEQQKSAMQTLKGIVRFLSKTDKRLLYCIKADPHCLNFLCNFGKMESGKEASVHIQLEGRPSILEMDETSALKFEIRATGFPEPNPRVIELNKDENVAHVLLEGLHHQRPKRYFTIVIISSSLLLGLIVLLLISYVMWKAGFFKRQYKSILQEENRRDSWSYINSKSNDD
# [8] = superoxide lowering in aged yeast cells, pilot screen, validation compound set (AID 2706;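 active = superoxide response below 65% of plate, a cut near 3 SD across the whole screen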;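 note: yeast exposed to compound for one week at 30 degrees C before staining; 100% = mean of all compound wells on the same plate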); conditions: S. cerevisiae aging, superoxide DHE fluorescence; at 10 µM; stronger effect = lower value
# [9] = target: Beta-adrenergic receptor kinase 1 (Homo sapiens) (UniProt P25098); assay: GRK2 binders displacing RNA aptamer, biochemical, validation, human GRK2, bead flow cytometry (AID 488806;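 active = aptamer binding inhibition above 30%, about 3 SD of noise from non-fluorescent compounds; inactive = inhibition at or below 30%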); conditions: bead-bound GRK2, FAM-aptamer displacement, at 10 µM, stronger effect = higher value
# Chain of Beta-adrenergic receptor kinase 1 (Homo sapiens) (P25098 whole entry, looked up): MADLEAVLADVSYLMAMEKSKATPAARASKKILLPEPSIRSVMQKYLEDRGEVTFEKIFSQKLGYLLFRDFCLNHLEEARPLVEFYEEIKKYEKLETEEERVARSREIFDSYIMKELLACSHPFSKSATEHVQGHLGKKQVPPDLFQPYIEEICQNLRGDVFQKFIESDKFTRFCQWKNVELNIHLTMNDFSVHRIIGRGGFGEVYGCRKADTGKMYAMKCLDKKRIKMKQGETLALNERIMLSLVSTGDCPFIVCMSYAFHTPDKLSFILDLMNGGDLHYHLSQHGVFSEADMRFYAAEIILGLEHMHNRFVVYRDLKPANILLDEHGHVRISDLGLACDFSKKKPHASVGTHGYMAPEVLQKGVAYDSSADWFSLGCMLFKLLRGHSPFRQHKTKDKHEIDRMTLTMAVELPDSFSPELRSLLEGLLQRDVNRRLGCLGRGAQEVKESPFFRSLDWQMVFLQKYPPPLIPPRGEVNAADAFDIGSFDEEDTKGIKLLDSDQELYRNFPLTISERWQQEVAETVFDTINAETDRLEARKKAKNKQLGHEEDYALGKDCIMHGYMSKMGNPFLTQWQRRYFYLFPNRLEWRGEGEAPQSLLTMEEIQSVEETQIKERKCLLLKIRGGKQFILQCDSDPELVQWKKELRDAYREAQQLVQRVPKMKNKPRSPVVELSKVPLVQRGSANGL
# [10] = target: Beta-2 adrenergic receptor (Homo sapiens) (UniProt P07550); assay: beta2AR agonists driving receptor internalization, pilot screen, cell-based, FAP fluorogen, flow cytometry, validation set (AID 504459); conditions: Am2.2-beta2AR cells, FAP surface receptor flow cytometry; at 10 µM; stronger effect = higher value;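 note: agonist-driven loss of surface beta2AR via internalization measured by FAP dye flow cytometry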
# Chain of Beta-2 adrenergic receptor (Homo sapiens) (P07550 whole entry, looked up): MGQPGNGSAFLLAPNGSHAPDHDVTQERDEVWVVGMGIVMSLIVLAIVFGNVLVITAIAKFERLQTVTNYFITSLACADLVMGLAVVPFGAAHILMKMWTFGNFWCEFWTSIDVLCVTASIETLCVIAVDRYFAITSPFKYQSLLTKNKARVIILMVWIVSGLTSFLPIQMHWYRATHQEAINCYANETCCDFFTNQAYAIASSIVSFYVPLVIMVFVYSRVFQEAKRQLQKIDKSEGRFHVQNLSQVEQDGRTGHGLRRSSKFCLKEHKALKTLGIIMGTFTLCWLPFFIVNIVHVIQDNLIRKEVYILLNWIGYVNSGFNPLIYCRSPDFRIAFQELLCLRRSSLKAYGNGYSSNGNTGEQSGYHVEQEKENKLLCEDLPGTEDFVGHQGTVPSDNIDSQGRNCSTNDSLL
# [11] = target: AP-2 complex subunit beta (Homo sapiens) (UniProt P63010); assay: inhibitors of arrestin peptide binding to AP2, pilot screen, biochemical, validation set, GST-AP2 beads, flow cytometry (AID 504541;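 active = inhibition above 54%, about 3 SD of non-fluorescent compounds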;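 note: AP2 carries R879A mutation and is captured from E. coli lysate; bead-bound FITC arrestin peptide fluorescence measuring arrestin peptide binding to AP2; 0% = DMSO wells and 100% = excess unlabeled arrestin peptide control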); conditions: FITC arrestin peptide, at 10 µM, stronger effect = higher value, AP2 beta2 appendage fragment, R879A mutant
# Chain of AP-2 complex subunit beta (Homo sapiens) (P63010 whole entry, looked up, the tested form may be a part, one chain of several): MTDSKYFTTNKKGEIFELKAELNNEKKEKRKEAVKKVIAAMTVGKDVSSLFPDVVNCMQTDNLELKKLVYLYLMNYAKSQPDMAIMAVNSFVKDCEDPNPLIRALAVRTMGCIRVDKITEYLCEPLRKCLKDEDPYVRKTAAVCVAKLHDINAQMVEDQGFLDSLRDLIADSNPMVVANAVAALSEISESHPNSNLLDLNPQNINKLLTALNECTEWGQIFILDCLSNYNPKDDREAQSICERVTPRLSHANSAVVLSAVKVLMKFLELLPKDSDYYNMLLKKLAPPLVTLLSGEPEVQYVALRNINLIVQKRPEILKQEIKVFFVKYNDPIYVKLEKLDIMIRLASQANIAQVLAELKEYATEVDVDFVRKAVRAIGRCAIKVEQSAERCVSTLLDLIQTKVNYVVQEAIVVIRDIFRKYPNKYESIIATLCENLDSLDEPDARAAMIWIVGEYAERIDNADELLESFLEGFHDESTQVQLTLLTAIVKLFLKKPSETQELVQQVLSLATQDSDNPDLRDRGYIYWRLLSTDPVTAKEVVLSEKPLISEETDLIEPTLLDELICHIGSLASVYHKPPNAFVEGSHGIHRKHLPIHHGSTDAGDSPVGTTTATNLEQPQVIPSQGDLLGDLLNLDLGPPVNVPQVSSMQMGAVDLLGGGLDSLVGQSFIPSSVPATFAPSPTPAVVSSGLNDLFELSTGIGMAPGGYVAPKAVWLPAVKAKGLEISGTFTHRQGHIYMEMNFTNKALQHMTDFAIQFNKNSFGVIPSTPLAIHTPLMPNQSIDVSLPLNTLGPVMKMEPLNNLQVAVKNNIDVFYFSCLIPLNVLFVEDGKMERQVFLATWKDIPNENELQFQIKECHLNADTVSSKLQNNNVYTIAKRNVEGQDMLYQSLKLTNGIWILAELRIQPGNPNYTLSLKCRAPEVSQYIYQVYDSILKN
# [12] = yeast V-ATPase proton transport modulators, S. cerevisiae, pHLuorin, HTS validation (AID 504600; in the data active = response above about 15%;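 note: plate controls were DMSO for no effect and reference compound for full effect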); conditions: S. cerevisiae pHLuorin cytosolic pH, at 10 µM, stronger effect = higher value
# [13] = tested on: anti-desmoglein-3 scFv antibody binding to human DSG3; assay: inhibitors of anti-DSG3 scFv binding to DSG3, pilot screen, biochemical, validation compound set, bead-based, flow cytometry (AID 588368;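 active = binding below the plate cutoff, the plate median minus 3 SD, with a reading above zero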;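 note: signal is the median channel fluorescence of bead-bound GFP antibody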); conditions: Protein G beads, DSG3-Fc, scFv-GFP binding, at 10 µM, stronger effect = lower value
# [14] = inhibitors of fungal efflux pumps CDR1, CDR2, MDR1, pilot screen, validation compound set, multiplex, phenotypic (AID 588506;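 active = efflux inhibition above 0.42, the validation set average plus 4 SD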;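 note: Nile Red retained in cells so higher fluorescence means more efflux inhibition; 0 = negative control wells and 1 = enniatin B 25 µM full block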); conditions: S. cerevisiae pump-expressing triplex, Nile Red efflux flow cytometry; at 10 µM; stronger effect = higher value; the pumps come from Candida albicans
# [15] = target: ATP-binding cassette sub-family B member 6 (Homo sapiens) (UniProt Q9NP58); assay: ABCB6 transporter inhibitors, pilot screen, K562-ABCB6 cells, flow cytometry, validation set (AID 588550;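 active = inhibition above the screen-wide mean plus 3 SD, about 51%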;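 note: 0% = DMSO wells and 100% = benzethonium chloride 70 µM positive control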); conditions: K562-ABCB6 porphyrin accumulation, 1 h, at 10 µM, stronger effect = higher value
# Chain of ATP-binding cassette sub-family B member 6 (Homo sapiens) (Q9NP58 whole entry, looked up): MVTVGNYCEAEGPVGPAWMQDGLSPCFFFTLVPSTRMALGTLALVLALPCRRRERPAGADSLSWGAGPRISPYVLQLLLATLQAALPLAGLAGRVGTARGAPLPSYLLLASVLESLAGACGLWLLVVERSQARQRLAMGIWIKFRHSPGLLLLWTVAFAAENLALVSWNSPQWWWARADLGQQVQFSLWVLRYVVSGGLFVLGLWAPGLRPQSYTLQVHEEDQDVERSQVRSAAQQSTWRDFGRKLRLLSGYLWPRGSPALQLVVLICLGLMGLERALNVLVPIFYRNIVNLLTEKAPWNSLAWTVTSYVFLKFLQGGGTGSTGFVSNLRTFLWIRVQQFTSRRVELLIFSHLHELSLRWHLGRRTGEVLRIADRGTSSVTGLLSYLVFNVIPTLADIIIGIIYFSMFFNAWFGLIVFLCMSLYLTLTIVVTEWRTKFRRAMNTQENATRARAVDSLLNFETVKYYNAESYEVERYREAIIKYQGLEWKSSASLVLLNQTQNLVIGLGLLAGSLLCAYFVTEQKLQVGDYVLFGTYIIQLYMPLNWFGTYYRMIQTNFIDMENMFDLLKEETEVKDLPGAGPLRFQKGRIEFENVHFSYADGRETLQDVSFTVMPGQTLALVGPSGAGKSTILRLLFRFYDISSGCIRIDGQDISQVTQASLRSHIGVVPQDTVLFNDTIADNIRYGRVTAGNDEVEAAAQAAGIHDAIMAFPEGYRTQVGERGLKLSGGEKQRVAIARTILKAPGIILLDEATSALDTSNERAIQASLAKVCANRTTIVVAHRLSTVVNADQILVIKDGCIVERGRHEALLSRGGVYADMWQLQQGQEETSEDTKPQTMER
# [16] = promoters of myeloid differentiation in arrested cells, primary screen, cell-based, GFP/MAC1 double positive, flow cytometry, validation set (AID 588685;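 active = differentiation response of at least 50%, scaled between solvent and reference control, from cells with both markers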;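 note: compound exposure lasts four days before antibody staining and flow analysis; 0% = DMSO wells and 100% = 5 µM fulvestrant positive control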); conditions: ER-HoxA9 marrow cells, stronger effect = higher value, normalized: vehicle 0, fulvestrant 100
SMILES,percent of DMSO control GFP [1],GFP response vs DMSO [2],percent response of DMSO control [3],GFP response vs DMSO [4],"GFP response, % of DMSO [5]",double positive events [6] [%],vesicle binding response [6],inhibition [7],superoxide response (% of plate) [8],aptamer binding inhibition [9],response [10],inhibition [11],response [12],binding (% of control) [13],efflux inhibition (fraction of control) [14],inhibition [15],differentiation response [16]
CC1CCN(CCOCCOc2ccccc2Br)CC1,102% (inactive),103% (inactive),93.1% (inactive),86.8% (inactive),97.2% (inactive),54.8,167% (inactive),8.88% (inactive),95.8% (inactive),0% (inactive),-4.72% (inactive),-6.16% (inactive),-0.14% (inactive),95.6% (inactive),-0.17 (inactive),-4% (inactive),15.9% (inactive)
Nc1nc(SCc2ccc([N+](=O)[O-])cc2)c2ncn(C3OC(CO)C(O)C3O)c2n1 (stereo not drawn),108% (inactive),99.7% (inactive),106% (inactive),100% (inactive),107% (inactive),63.2,169% (inactive),8.29% (inactive),105% (inactive),0% (inactive),-15.6% (inactive),14.6% (inactive),0.04% (inactive),98.1% (inactive),-0.07 (inactive),2% (inactive),-7.5% (inactive)
CCOC(=O)C1=C(C)NC(C)=C(C(=O)OC)C1c1cccc(Cl)c1Cl (stereo not drawn),88.4% (inactive),125% (inactive),104% (inactive),79.2% (inactive),80.3% (inactive),65.9,193% (inactive),5.49% (inactive),121% (inactive),6% (inactive),-8.07% (inactive),-0.86% (inactive),-0.17% (inactive),106% (inactive),-0.28 (inactive),9% (inactive),0% (inactive)
Cn1c(Oc2ccc3c(c2)OCO3)nc2c1c(=O)n(Cc1ccccc1)c(=O)n2C,98.7% (inactive),102% (inactive),94.4% (inactive),104% (inactive),109% (inactive),60.5,189% (inactive),-5.38% (inactive),116% (inactive),8% (inactive),-26.9% (inactive),3.83% (inactive),-0.9% (inactive),97.8% (inactive),0.04 (inactive),5% (inactive),-4.99% (inactive)
O=C(CCSc1ccccc1)N1CCCC1,109% (inactive),109% (inactive),104% (inactive),104% (inactive),112% (inactive),67.6,193% (inactive),3.98% (inactive),109% (inactive),5% (inactive),-4.18% (inactive),33.8% (inactive),-0.71% (inactive),91.3% (inactive),-0.15 (inactive),5% (inactive),-0.36% (inactive)
COc1ccc(NC(=O)N2CCCCC2c2cccnc2)cc1 (stereo not drawn),98.9% (inactive),105% (inactive),99% (inactive),109% (inactive),105% (inactive),59.7,454% (inactive),7.4% (inactive),116% (inactive),7% (inactive),-25.6% (inactive),0.21% (inactive),3.03% (inactive),103% (inactive),0 (inactive),-2% (inactive),-18.8% (inactive)
COc1ccc(CCn2c(C)nc3c(c(=O)c4ccccc4n3C)c2=O)cc1,98.6% (inactive),102% (inactive),103% (inactive),104% (inactive),116% (inactive),61.1,155% (inactive),-8.78% (inactive),96.8% (inactive),5% (inactive),-29.5% (inactive),7.96% (inactive),7.85% (inactive),101% (inactive),0.21 (inactive),5% (inactive),16.7% (inactive)
O=C(CNC(=O)OCc1ccccc1)Oc1cc2oc(=O)cc(-c3ccccc3)c2cc1Cl,97.5% (inactive),107% (inactive),111% (inactive),107% (inactive),71.1% (inactive),61.1,423% (inactive),-0.27% (inactive),207% (inactive),8% (inactive),-13.2% (inactive),12.8% (inactive),-27.5% (inactive),103% (inactive),-0.09 (inactive),1% (inactive),-4% (inactive)
COC(=O)c1[nH]c2ccc(C)cc2c1NC(=O)CN1CCc2cc(OC)c(OC)cc2C1,106% (inactive),111% (inactive),117% (inactive),103% (inactive),105% (inactive),63.8,296% (inactive),-11.8% (inactive),130% (inactive),4% (inactive),10.4% (inactive),-5.24% (inactive),-3.57% (inactive),101% (inactive),0.5 (active),24% (inactive),-10.4% (inactive)
CCOc1ccc(C(=O)NC(C)C2COc3ccccc3O2)cc1 (stereo not drawn),99.5% (inactive),104% (inactive),95.7% (inactive),110% (inactive),106% (inactive),61.2,111% (inactive),7.4% (inactive),108% (inactive),6% (inactive),-18% (inactive),-0.3% (inactive),-8.02% (inactive),106% (inactive),-0.17 (inactive),1% (inactive),4.86% (inactive)
COc1ccc2c(c1OC)C(=O)OC2C1c2c(cc3c(c2OC)OCO3)CCN1C (stereo not drawn),97.8% (inactive),100% (inactive),104% (inactive),91.4% (inactive),95.7% (inactive),60.2,230% (inactive),11% (inactive),92.5% (inactive),5% (inactive),-9.24% (inactive),-5.89% (inactive),-1.48% (inactive),96.4% (inactive),-0.29 (inactive),-1% (inactive),-2.69% (inactive)
C#CCN1C(=O)C(O)(c2c(C)[nH]c3ccccc23)c2ccccc21 (stereo not drawn),103% (inactive),106% (inactive),96% (inactive),103% (inactive),100% (inactive),65,220% (inactive),-0.31% (inactive),96.9% (inactive),3% (inactive),1% (inactive),2.17% (inactive),-0.83% (inactive),100% (inactive),-0.44 (inactive),3% (inactive),0% (inactive)
Cc1ccc(C(=O)NCCNC(=O)c2ccccc2)cc1,92.8% (inactive),96.6% (inactive),88% (inactive),98.3% (inactive),103% (inactive),69.2,179% (inactive),13.4% (inactive),102% (inactive),0% (inactive),-20.1% (inactive),-2.62% (inactive),-1.2% (inactive),103% (inactive),-0.04 (inactive),4% (inactive),-18.8% (inactive)
CC(=O)NC(Cc1ccccc1)C(=O)OCC(=O)c1ccccc1 (stereo not drawn),96% (inactive),102% (inactive),88.6% (inactive),106% (inactive),100% (inactive),65.2,144% (inactive),9.1% (inactive),111% (inactive),3% (inactive),-9.61% (inactive),9.32% (inactive),3.98% (inactive),105% (inactive),0 (inactive),6% (inactive),-21.7% (inactive)
O=c1c(-c2ccccc2)c(O)c2cccc3c2n1CCC3,99.7% (inactive),104% (inactive),95.7% (inactive),132% (inactive),103% (inactive),61.2,186% (inactive),1.44% (inactive),108% (inactive),-3% (inactive),-27.7% (inactive),-7.94% (inactive),0.3% (inactive),101% (inactive),-0.09 (inactive),1% (inactive),-12.9% (inactive)
CCN1C(=O)C(CC(=O)Nc2ccc(F)cc2)N(Cc2ccco2)C1=S (stereo not drawn),99% (inactive),102% (inactive),95.1% (inactive),106% (inactive),114% (inactive),62.4,194% (inactive),15.1% (inactive),107% (inactive),5% (inactive),-17.8% (inactive),-8.85% (inactive),1.67% (inactive),99.9% (inactive),-0.04 (inactive),7% (inactive),18.7% (inactive)
O=C(O)CCC(=O)c1ccc(-c2ccccc2)cc1,102% (inactive),102% (inactive),102% (inactive),125% (inactive),108% (inactive),65.4,245% (inactive),-9.13% (inactive),99.8% (inactive),-1% (inactive),11.2% (inactive),10.7% (inactive),-4.64% (inactive),103% (inactive),0.36 (inactive),0% (inactive),-11.9% (inactive)
CC(=O)NC(CC(C)C)C(=O)NC(Cc1ccccc1)C(N)=O (stereo not drawn) (Ac-Leu-Phe-NH2; configuration not given here),101% (inactive),107% (inactive),98.6% (inactive),111% (inactive),103% (inactive),60.5,128% (inactive),20.4% (inactive),91.8% (inactive),2% (inactive),4.73% (inactive),-15.5% (inactive),-1.63% (inactive),103% (inactive),-0.13 (inactive),13% (inactive),-4.57% (inactive)
Cc1cc(C(=O)Nc2ccccc2C(=O)N2CCCCC2)ccc1[N+](=O)[O-],98.4% (inactive),103% (inactive),86.7% (inactive),114% (inactive),103% (inactive),62.3,168% (inactive),-7.08% (inactive),124% (inactive),1% (inactive),-23.4% (inactive),19.6% (inactive),-4.47% (inactive),108% (inactive),-0.04 (inactive),8% (inactive),-8.93% (inactive)
